ChEMBL document CHEMBL3988442, “University of Dundee, Small-Polar-MMV Screening Library” (2021)
For some of these results: Measured potencies and affinities stand elsewhere.

Columns and labels:
[1] = biological target: Protein translocase subunit SecA (Escherichia coli (strain K12)) (UniProt P10408); test: Assay to Identify E. coli SecA ATPase Inhibitors; assay type: functional; parameters: scale not given: direction of the effect not stated beside the values; conditions: 30 µM
[2] = biological target: T1, Ubiquitin-activating enzyme e1, putative (Leishmania donovani (strain BPK282A1)) (UniProt E9BSI1); test: Leishmania donovani Ubiquitin Activating Enzyme (LdE1); assay type: functional; parameters: scale not given: direction of the effect not stated beside the values; conditions: 30 µM
T1 sequence (whole entry): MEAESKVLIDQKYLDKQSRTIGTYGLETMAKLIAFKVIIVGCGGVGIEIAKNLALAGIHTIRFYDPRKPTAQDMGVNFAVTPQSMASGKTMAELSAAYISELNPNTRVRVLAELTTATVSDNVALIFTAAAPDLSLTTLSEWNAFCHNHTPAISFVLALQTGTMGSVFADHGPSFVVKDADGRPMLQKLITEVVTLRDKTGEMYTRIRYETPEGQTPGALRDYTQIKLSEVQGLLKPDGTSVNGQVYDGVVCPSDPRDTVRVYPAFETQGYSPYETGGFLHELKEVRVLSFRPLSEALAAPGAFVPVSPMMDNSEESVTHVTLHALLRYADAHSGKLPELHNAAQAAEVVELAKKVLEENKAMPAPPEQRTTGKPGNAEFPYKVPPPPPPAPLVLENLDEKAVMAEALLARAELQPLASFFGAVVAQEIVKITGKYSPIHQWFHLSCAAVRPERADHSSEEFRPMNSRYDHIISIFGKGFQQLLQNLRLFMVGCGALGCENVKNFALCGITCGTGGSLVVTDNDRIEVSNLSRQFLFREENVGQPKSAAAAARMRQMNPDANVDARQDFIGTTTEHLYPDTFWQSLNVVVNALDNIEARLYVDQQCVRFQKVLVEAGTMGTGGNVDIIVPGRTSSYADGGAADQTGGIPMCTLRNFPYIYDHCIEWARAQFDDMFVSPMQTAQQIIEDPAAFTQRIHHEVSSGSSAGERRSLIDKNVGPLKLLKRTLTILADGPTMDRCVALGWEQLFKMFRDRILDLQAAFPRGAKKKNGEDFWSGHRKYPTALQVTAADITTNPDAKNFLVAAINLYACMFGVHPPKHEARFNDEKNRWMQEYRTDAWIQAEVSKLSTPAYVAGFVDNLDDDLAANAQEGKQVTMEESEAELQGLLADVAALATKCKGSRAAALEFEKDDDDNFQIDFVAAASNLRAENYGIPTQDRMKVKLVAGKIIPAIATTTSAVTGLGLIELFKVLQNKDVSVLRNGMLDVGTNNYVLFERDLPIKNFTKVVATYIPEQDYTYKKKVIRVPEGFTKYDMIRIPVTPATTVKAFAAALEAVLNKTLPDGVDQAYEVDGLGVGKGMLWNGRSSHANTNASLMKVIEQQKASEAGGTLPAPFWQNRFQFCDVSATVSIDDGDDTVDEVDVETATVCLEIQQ

[3] = biological target: T2, Aspartate--tRNA(Asp/Asn) ligase (Mycobacterium tuberculosis (strain ATCC 25618 / H37Rv)) (UniProt P9WFW3); test: Assay for Asp RNA synthetase-1 from Mycobacterium tuberculosis; assay type: functional; parameters: scale not given: direction of the effect not stated beside the values; conditions: 30 µM; also: in the data most compounds retested in dose-response had high values
T2 sequence (whole entry): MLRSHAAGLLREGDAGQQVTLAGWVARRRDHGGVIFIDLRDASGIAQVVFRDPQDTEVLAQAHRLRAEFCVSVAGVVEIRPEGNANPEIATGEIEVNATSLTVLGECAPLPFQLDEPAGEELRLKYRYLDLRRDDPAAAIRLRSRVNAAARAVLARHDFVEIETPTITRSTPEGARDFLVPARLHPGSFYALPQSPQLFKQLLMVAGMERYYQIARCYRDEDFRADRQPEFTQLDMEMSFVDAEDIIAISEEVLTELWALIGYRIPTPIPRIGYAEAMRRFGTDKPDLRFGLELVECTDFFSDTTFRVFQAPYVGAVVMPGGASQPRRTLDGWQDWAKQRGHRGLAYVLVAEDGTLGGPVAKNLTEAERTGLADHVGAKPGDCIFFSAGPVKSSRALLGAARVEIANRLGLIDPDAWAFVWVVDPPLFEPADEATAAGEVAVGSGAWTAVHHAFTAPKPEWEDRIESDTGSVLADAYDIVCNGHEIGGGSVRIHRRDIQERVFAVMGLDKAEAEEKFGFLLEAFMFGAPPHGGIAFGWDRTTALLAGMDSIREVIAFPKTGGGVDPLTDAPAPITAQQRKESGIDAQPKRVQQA

[4] = biological target: AMP-activated protein kinase, AMPK (Homo sapiens) (UniProt P54646+O43741+P54619+Q9UGJ0+Q9Y478+Q13131+Q9UGI9); test: AMP-dependent Kinase enzyme assay. An in vitro enzyme assay that detects ADP turnover that is directly proportional to AMPK activity. This uses naive AMPK that is activated during the assay with MK-8722; assay type: functional; parameters: scale not given: direction of the effect not stated beside the values; conditions: 30 µM
[5] = biological target: Sialic acid-binding Ig-like lectin 9 (Homo sapiens) (UniProt Q9Y336); test: Hs-Siglec9 ALPHAscreen SOP 20170721; parameters: scale not given: direction of the effect not stated beside the values; conditions: 10 µM
[6] = test system: Trypanosoma cruzi; test: Trypanosoma cruzi phosphomannomutase and mannose-1-phosphate guanylyltransferase assay; assay type: functional; parameters: scale not given: direction of the effect not stated beside the values; conditions: 10 µM
[7] = biological target: T3, Arginase-2, mitochondrial (Homo sapiens) (UniProt P78540); test: in vitro enzyme assay to detect the production of urea directly proportional to the activity of Arginase II; assay type: functional; parameters: scale not given: in the data most compounds retested in dose-response had high values
T3 sequence (whole entry): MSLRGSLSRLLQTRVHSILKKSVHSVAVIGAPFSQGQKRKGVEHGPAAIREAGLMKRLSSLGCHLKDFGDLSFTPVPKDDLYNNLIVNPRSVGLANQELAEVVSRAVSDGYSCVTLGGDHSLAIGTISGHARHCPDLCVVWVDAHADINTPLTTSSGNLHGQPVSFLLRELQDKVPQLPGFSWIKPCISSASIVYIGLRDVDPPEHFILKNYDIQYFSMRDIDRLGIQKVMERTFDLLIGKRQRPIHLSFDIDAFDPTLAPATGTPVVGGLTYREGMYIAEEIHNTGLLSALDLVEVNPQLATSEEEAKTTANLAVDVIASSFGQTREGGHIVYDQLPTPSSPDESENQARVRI

[8] = biological target: T4, Proteasome subunit beta (Trypanosoma cruzi) (UniProt O96673); test: Trypanosoma cruzi proteasome chymotrypsin-like activity (TcProtChymo) assay.; assay type: functional; parameters: scale not given: in the data most compounds retested in dose-response had high values; conditions: 9.37 µM
T4 sequence (whole entry): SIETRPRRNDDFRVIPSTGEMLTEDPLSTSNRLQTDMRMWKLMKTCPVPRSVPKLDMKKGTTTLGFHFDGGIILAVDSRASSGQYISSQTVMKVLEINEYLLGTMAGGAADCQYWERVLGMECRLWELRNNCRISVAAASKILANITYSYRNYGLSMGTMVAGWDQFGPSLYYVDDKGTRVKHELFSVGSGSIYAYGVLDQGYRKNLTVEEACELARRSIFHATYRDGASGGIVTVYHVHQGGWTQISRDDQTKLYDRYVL

[9] = species: Homo sapiens; test: To identify inhibition of the IFN signalling (Jak-Stat) pathway via expression of an eGFP reporter gene under the control of an IFN-stimulated response element (ISRE) containing MxA promoter.; assay type: functional; parameters: scale not given: direction of the effect not stated beside the values; conditions: 30 µM
[10] = biological target: Shiga toxin 2 (Escherichia coli O157:H7) (UniProt P09385+P09386); test: E. coli 0.157:H7 Shiga Toxin SOP - stx2 screening assay; assay type: functional; parameters: scale not given: direction of the effect not stated beside the values; conditions: 30 µM
[11] = biological target: T5, Tyrosyl-tRNA synthetase, putative (Trypanosoma cruzi (strain CL Brener)) (UniProt Q4DSP6); test: Trypanosoma cruzi tyrosyl tRNA synthetase (TcYRS) _High Tyrosine SOP; assay type: functional; parameters: scale not given: in the data most compounds retested in dose-response had high values; conditions: 30 µM
T5 sequence (whole entry): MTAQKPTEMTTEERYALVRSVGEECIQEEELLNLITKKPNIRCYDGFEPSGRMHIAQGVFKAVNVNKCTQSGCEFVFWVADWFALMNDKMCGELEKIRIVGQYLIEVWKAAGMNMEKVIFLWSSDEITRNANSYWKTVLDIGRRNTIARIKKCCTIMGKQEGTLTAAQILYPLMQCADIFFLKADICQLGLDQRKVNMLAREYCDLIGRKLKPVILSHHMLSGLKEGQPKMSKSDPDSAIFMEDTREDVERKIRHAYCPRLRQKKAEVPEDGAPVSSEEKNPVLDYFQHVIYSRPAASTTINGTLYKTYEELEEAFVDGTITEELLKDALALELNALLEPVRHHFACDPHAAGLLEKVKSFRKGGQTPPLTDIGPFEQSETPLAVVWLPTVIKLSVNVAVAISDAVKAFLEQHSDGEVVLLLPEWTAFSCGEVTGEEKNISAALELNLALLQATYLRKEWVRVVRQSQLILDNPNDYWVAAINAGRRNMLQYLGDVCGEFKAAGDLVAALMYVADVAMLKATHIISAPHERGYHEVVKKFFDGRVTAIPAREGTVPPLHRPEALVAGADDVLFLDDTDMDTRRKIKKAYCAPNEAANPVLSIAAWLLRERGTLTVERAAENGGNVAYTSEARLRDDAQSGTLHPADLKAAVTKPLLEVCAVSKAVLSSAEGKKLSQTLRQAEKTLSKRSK

[12] = biological target: T5, Tyrosyl-tRNA synthetase, putative (Trypanosoma cruzi (strain CL Brener)); test: Trypanosoma cruzi tyrosyl tRNA synthetase (TcYRS) SOP; assay type: functional; parameters: scale not given: direction of the effect not stated beside the values; conditions: 30 µM
[13] = biological target: Chromo domain-containing protein 1 (Saccharomyces cerevisiae (strain ATCC 204508 / S288c) (Baker's yeast)) (UniProt P32657); test: ScCHD-1 Enzyme Inhibition Assay; assay type: functional; parameters: scale not given: in the data most compounds retested in dose-response had high values; conditions: 30 µM
[14] = biological target: T6, Methionyl-tRNA synthetase, putative (Leishmania donovani (strain BPK282A1)) (UniProt E9BF75); test: Leishmania donovani Methionine tRNA synthetase (LdMetRS):v7. Dose response assay; assay type: functional; parameters: conc 80 nM, time 150 minutes
T6 sequence (whole entry): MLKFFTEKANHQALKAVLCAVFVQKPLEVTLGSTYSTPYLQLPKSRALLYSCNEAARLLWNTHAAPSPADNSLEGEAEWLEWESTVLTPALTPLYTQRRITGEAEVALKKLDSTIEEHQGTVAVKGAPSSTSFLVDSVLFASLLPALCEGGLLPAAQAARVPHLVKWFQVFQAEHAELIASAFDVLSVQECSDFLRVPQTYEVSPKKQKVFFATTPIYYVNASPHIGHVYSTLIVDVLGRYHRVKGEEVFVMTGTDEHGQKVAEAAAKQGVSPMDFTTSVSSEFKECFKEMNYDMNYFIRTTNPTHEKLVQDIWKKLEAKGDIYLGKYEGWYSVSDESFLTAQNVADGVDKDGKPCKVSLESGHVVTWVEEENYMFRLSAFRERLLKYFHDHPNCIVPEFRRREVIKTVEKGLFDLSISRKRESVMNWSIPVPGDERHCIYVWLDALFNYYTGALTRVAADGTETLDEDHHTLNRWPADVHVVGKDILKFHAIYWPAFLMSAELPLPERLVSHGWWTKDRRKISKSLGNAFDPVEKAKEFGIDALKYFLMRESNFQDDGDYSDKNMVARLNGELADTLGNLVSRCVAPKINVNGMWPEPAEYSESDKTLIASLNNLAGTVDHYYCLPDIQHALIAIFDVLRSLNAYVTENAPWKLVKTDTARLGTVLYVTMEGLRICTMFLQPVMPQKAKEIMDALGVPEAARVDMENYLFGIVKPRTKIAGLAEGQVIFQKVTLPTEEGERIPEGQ

Sialic acid-binding Ig-like lectin 9 (Homo sapiens), sequence (Q9Y336 whole entry): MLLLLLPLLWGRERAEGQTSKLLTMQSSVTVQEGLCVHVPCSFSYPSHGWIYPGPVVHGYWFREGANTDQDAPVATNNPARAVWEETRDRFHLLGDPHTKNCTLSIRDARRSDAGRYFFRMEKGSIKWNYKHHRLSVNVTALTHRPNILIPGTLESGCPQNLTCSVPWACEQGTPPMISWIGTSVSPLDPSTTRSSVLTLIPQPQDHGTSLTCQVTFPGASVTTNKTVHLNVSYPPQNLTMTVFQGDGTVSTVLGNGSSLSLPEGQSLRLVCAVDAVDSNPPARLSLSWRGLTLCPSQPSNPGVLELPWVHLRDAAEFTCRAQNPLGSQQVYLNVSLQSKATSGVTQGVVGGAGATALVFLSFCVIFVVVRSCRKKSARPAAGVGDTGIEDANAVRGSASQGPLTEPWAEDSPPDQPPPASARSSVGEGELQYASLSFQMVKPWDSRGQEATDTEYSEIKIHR
Protein translocase subunit SecA (Escherichia coli (strain K12)), sequence (P10408 whole entry): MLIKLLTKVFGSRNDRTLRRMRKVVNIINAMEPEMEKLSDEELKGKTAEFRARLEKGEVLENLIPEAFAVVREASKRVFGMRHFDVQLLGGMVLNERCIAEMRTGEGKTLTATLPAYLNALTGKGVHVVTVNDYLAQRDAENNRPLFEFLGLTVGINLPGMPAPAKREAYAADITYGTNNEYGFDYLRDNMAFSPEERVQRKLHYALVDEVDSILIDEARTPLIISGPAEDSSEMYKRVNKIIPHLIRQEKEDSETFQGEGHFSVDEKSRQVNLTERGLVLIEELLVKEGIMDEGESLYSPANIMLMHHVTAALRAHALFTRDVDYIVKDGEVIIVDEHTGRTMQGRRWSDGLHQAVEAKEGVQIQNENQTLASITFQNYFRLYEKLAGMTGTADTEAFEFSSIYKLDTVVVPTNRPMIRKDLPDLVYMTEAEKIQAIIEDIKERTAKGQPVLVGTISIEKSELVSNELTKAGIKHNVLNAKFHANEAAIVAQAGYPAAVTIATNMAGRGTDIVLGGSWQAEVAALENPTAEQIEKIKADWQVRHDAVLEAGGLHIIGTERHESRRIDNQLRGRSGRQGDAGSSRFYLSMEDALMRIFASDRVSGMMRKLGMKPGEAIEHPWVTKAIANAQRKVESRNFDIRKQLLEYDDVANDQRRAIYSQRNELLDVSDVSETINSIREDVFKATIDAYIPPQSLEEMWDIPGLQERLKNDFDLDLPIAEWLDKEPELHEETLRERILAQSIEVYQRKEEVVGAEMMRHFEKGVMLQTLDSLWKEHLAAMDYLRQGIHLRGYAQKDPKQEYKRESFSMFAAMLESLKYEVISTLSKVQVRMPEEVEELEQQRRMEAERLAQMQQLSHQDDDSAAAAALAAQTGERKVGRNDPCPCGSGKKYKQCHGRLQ
Chromo domain-containing protein 1 (Saccharomyces cerevisiae (strain ATCC 204508 / S288c) (Baker's yeast)), sequence (P32657 whole entry, the tested form may be a part): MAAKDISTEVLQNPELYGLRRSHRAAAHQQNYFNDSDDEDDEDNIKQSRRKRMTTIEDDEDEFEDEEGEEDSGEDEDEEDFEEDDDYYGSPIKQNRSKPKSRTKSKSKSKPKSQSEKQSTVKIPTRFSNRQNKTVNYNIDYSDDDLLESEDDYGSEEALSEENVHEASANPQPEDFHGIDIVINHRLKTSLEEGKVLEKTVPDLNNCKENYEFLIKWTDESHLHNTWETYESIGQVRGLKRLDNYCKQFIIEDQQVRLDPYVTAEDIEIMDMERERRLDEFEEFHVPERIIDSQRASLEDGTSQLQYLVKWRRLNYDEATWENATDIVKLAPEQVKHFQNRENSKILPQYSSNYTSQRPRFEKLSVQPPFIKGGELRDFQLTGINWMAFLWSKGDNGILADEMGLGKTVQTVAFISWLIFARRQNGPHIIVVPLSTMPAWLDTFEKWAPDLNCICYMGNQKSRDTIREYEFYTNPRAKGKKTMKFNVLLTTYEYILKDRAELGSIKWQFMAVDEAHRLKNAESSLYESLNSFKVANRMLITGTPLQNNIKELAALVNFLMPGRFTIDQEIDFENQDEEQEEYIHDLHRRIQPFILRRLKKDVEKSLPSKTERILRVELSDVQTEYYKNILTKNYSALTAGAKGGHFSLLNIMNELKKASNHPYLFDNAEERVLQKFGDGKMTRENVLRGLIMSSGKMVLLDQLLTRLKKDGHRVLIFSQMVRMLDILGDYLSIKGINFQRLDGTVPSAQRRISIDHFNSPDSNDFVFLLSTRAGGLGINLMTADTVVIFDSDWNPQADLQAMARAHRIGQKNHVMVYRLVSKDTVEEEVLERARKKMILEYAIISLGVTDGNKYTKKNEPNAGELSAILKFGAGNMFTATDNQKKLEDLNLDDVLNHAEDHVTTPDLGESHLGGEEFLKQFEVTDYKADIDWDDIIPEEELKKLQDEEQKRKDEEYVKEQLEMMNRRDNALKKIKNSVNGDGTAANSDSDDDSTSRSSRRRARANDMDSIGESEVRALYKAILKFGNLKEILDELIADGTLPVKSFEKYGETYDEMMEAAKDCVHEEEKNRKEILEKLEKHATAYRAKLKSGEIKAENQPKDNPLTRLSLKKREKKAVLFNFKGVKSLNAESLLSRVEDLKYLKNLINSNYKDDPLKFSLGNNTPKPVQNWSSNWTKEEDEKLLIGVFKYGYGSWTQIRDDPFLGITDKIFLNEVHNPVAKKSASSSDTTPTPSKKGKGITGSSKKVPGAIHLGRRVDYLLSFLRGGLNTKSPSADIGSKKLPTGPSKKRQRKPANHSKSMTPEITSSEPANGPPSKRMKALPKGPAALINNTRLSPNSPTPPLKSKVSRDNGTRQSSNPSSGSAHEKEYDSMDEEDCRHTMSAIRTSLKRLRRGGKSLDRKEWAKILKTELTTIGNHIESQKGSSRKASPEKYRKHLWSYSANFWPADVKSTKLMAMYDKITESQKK

O=C1CSC(c2ccsc2)c2c(n(C3CCOCC3)[nH]c2=O)N1 (centres undefined)
Percent Effect [1]: -1.28% | Percent Effect [2]: 14.7% | Percent Effect [3]: -2.38% | Percent Effect [4]: -5.51% | Percent Effect [5]: 3.3% | Percent Effect [6]: -0.589% | Percent Effect ([7]; 30 µM): 7.03% | Percent Effect ([7]; 33.3 µM): 94.2% | Percent Effect [8]: 8.13% | Percent Effect [9]: 6.12% | Percent Effect [10]: -12.8% | Percent Effect [11]: 6.35% | Percent Effect [12]: 12.8% | Percent Effect [13]: -11.9%

Cc1nc(N2C[C@@H]3CCN(C)[C@@H]3C2)c2ccsc2n1
PXC50 ([14]; MAX_EFFECT 4.081632653): < 4 | PXC50 ([14]; MAX_EFFECT 6.313131313): < 4

O=C(O)CN1CCC(F)(F)C2(CCN(c3ccccn3)C2)C1 (centres undefined)
PXC50 ([14]; MAX_EFFECT 7.981220657): < 4 | PXC50 ([14]; MAX_EFFECT 9.814814815): < 4

Clc1ccccc1Nc1ncnc(-n2cccc2)n1
PXC50 ([14]; MAX_EFFECT 8.148148148): < 4
